The text below walks through data of PubChem BioAssay (EPA / NIEHS).

Common to all, as to conditions: mRNA level, 48 h; actives raise or lower the signal
Read-out in assay [1]: Heat shock 70 kDa protein 1 (HSPA1A), gene 3303
As to the kind of experiment: LTEA_HepaRG_HSPA1A: Life Technologies and Expression Analysis (LTEA) Assay for Heat shock 70 kDa protein 1 (HSPA1A) using HepaRG (AID 2283502). The gist of the method: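 HSPA1A expression measured by qRT-PCR with ACTB/GAPDH/POLR2A normalization; curves fitted in both directions relative to DMSO vehicle. Exposure: 48 h in HepaRG cells, duplicate 8-point half-log series from 100 uM, 0.5% DMSO, serum-free induction medium.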

Read-out in assay [2]: Hypoxia-inducible factor 1-alpha (Homo sapiens) (UniProt Q16665)
As to the kind of experiment: LTEA_HepaRG_HIF1A: Life Technologies and Expression Analysis (LTEA) Assay for Hypoxia-inducible factor 1 (HIF1A) Trancription factor using HepaRG (AID 2283503). The gist of the method:
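HIF1A transcript level read by qRT-PCR (ACTB, GAPDH, POLR2A normalization) after 48 h chemical exposure of HepaRG cultures. Eight half-log concentrations, top 100 uM, 0.5% DMSO vehicle, duplicates; bidirectional curve fit against DMSO baseline.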

Read-out in assay [3]: 3-Hydroxy-3-Methylglutaryl-CoA Synthase 2 (HMGCS2), HMGCS2 (gene 3158)
As to the kind of experiment: LTEA_HepaRG_HMGCS2: Life Technologies and Expression Analysis (LTEA) Assay for 3-Hydroxy-3-Methylglutaryl-CoA Synthase 2 (HMGCS2) using HepaRG (AID 2283504). In outline: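 Expression of HMGCS2 in human HepaRG liver cells is measured by qRT-PCR 48 h after dosing (highest 100 uM, half-log series, 0.5% DMSO). Values come from bidirectional concentration-response fitting with DMSO as baseline.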

Read-out in a further assay: HGF (gene 3082)
As to the kind of experiment: LTEA_HepaRG_HGF: Life Technologies and Expression Analysis (LTEA) Assay for Hepatocyte Growth Facto (HGF) using HepaRG (AID 2283505). The gist of the method: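 Gain or loss of HGF mRNA in human HepaRG liver cells after 48 h chemical exposure; eight concentrations up to 100 uM with 0.5% DMSO vehicle, quantified by TaqMan qRT-PCR.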

Read-out in assay [4]: Insulin Like Growth Factor 1 (IGF1), IGF1 (gene 3479)
As to the kind of experiment: LTEA_HepaRG_IGF1: Life Technologies and Expression Analysis (LTEA) Assay for Insulin Like Growth Factor 1 (IGF1) using HepaRG (AID 2283506). In outline: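 Expression measured by TaqMan qRT-PCR on a Fluidigm array, with three housekeeping genes for normalisation, after 48 h treatment of HepaRG cells. Top concentration 100 uM with half-log steps, 0.5% DMSO vehicle, bidirectional fit.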

Read-out in assay [5]: Insulin-like growth factor-binding protein 1 (IGFBP1), IGFBP1 (gene 3484)
As to the kind of experiment: LTEA_HepaRG_IGFBP1: Life Technologies and Expression Analysis (LTEA) Assay for Insulin-like growth factor-binding protein 1 (IGFBP1) using HepaRG (AID 2283508). The gist of the method:
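mRNA induction or loss was quantified by qRT-PCR after 48 h chemical exposure of human HepaRG cells, with 0.5% DMSO as vehicle and baseline. Concentration-response over eight points up to 100 uM.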

Read-out in assay [6]: Interleukin 6 (IL6), IL6 (gene 3569)
As to the kind of experiment: LTEA_HepaRG_IL6: Life Technologies and Expression Analysis (LTEA) Assay for Interleukin 6 (IL6) using HepaRG (AID 2283509). In outline: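 Changes in IL6 mRNA, up or down relative to 0.5% DMSO controls, were derived from concentration-response curves in human HepaRG cells treated for 48 h at up to 100 uM, with ACTB, GAPDH and POLR2A as normalizers.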

Read-out in assay [7]: Interleukin 6 Receptor (IL6R), IL6R (gene 3570)
As to the kind of experiment: LTEA_HepaRG_IL6R: Life Technologies and Expression Analysis (LTEA) Assay for Interleukin 6 Receptor (IL6R) using HepaRG (AID 2283510). The gist of the method:
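IL6R transcript level by qRT-PCR after 48 h chemical exposure (8-point, half-log, max 100 uM, 0.5% DMSO vehicle) of HepaRG cells in serum-free induction medium. Normalized to three housekeeping genes; curves fitted in both directions relative to DMSO.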

Read-out in assay [8]: Potassium channel subfamily K member 1 (KCNK1), KCNK1 (gene 3775)
As to the kind of experiment: LTEA_HepaRG_KCNK1: Life Technologies and Expression Analysis (LTEA) Assay for Potassium channel subfamily K member 1 (KCNK1) using HepaRG (AID 2283511). In outline: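 Human HepaRG cultures receive test chemicals for 48 h in 0.5% DMSO, top concentration 100 uM with half-log dilutions. Induction or suppression of KCNK1 mRNA relative to DMSO is derived by bidirectional fitting of qRT-PCR data.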

Read-out in assay [9]: Keratin 19 (KRT19), KRT19 (gene 3880)
As to the kind of experiment: LTEA_HepaRG_KRT19: Life Technologies and Expression Analysis (LTEA) Assay for Keratin 19 (KRT19) using HepaRG (AID 2283512). In outline: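 Gene-expression endpoint in the human liver line HepaRG after 48 h exposure to up to 100 uM test chemical with 0.5% DMSO vehicle; KRT19 mRNA by qRT-PCR, analyzed bidirectionally versus DMSO.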

Read-out in assay [10]: JUN Transcription Factor, JUN (gene 3725)
As to the kind of experiment: LTEA_HepaRG_JUN: Life Technologies and Expression Analysis (LTEA) Assay for JUN Transcription Factor using HepaRG (AID 2283513). The gist of the method: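 mRNA measured by TaqMan qRT-PCR after 48 h chemical exposure of HepaRG cultures; normalization to three housekeeping genes. Duplicate eight-point half-log curves from 100 uM in 0.5% DMSO; gain or loss fitted against DMSO baseline.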

Read-out in assay [11]: Lipase C (LIPC), LIPC (gene 3990)
As to the kind of experiment: LTEA_HepaRG_LIPC: Life Technologies and Expression Analysis (LTEA) Assay for Lipase C (LIPC) using HepaRG (AID 2283514). The gist of the method: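 In this multiplexed gene-expression screen, human HepaRG cultures received test chemicals for 48 h across eight concentrations with 100 uM highest, in duplicate. Values reflect LIPC mRNA induction or suppression versus DMSO vehicle, from normalized qRT-PCR.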

Read-out in assay [12]: Lipoprotein lipase (LPL), LPL (gene 4023)
As to the kind of experiment: LTEA_HepaRG_LPL: Life Technologies and Expression Analysis (LTEA) Assay for Lipoprotein lipase (LPL) using HepaRG (AID 2283515). In outline: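 Concentration-response testing used half-log steps from 100 uM in 0.5% DMSO on human HepaRG cells, 48 h, duplicate wells. Phenobarbital 1 mM served as induction control; LPL mRNA was normalized to ACTB, GAPDH, POLR2A.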

Read-out in assay [13]: MicroRNA 122 (MIR122), gene 406906
As to the kind of experiment: LTEA_HepaRG_MIR122: Life Technologies and Expression Analysis (LTEA) Assay for MicroRNA 122 (MIR122) using HepaRG (AID 2283516). Note: the transcript read is the microRNA miR-122. The gist of the method: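 Expression measured by microfluidic qRT-PCR with three housekeeping genes for normalisation, after 48 h treatment of HepaRG cultures. Eight concentrations (top 100 uM, half-log steps, 0.5% DMSO vehicle) in duplicate; gain or loss fitted relative to vehicle.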

Read-out in assay [14]: matrix metalloproteinase-10 (MMP10), MMP10 (gene 4319)
As to the kind of experiment: LTEA_HepaRG_MMP10: Life Technologies and Expression Analysis (LTEA) Assay for matrix metalloproteinase-10 (MMP10) using HepaRG (AID 2283517). In outline:
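In differentiated HepaRG cultures kept in 0.5% DMSO, test chemicals act for 48 h over an eight-point range with a top dose of 100 uM. Expression is then quantified by TaqMan RT-PCR against ACTB, GAPDH and POLR2A.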

Read-out in a further assay: MYC, MYC (gene 4609)
As to the kind of experiment: LTEA_HepaRG_MYC: Life Technologies and Expression Analysis (LTEA) Assay for MYC using HepaRG (AID 2283518). In outline:
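Cells are thawed, plated and cultured 48 h, then treated for 48 h with test chemicals (eight half-log concentrations from 100 uM, 0.5% DMSO vehicle). RNA is isolated and MYC expression quantified by qRT-PCR against three housekeeping genes.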

Read-out in assay [15]: matrix metalloproteinase-3 (MMP3), MMP3 (gene 4314)
As to the kind of experiment: LTEA_HepaRG_MMP3: Life Technologies and Expression Analysis (LTEA) Assay for matrix metalloproteinase-3 (MMP3) using HepaRG (AID 2283519). In outline: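 Human liver HepaRG cultures received chemicals (top concentration 100 uM, 0.5% DMSO) for 48 h in duplicate. MMP3 mRNA induction or loss was then assessed via TaqMan qRT-PCR with housekeeping-gene normalisation.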

Read-out in assay [16]: Paternally Expressed 10 (PEG10), PEG10 (gene 23089)
As to the kind of experiment: LTEA_HepaRG_PEG10: Life Technologies and Expression Analysis (LTEA) Assay for Paternally Expressed 10 (PEG10) using HepaRG (AID 2283520).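 For AC50: differentiated HepaRG human liver cells in serum-free induction medium with 0.5% DMSO; PEG10 transcript by qRT-PCR normalised to ACTB GAPDH and POLR2A.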 In outline: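 PEG10 transcript measured by Fluidigm qRT-PCR, normalized to three housekeeping genes, in HepaRG cells treated 48 h (highest 100 uM, half-log steps, 0.5% DMSO vehicle). Cells plated 48 h before switching to serum-free induction medium.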

Read-out in assay [17]: Protein phosphatase 2A (PPP2R4), PTPA (gene 5524)
As to the kind of experiment: LTEA_HepaRG_PPP2R4: Life Technologies and Expression Analysis (LTEA) Assay for Protein phosphatase 2A (PPP2R4) using HepaRG (AID 2283522). The gist of the method: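 Expression was quantified by Fluidigm qRT-PCR normalised to three housekeeping genes after 48 h treatment. Human HepaRG cells received an 8-point series from 100 µM downward by half-logs, in duplicate with 0.5% DMSO vehicle and 1 mM phenobarbital as induction control.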

Read-out in assay [18]: Phosphatase and tensin (PTEN), PTEN (gene 5728)
As to the kind of experiment: LTEA_HepaRG_PTEN: Life Technologies and Expression Analysis (LTEA) Assay for Phosphatase and tensin (PTEN) using HepaRG (AID 2283523). In outline:
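Expression of PTEN is quantified in the human liver line HepaRG following two days of dosing (top concentration 100 uM, half-log dilutions, 0.5% DMSO). Values derive from bidirectional curve fitting relative to DMSO controls.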

Each structure is given as a SMILES string. Calls of active or inactive are those of the source. Rule for the calls: active = hit-call score of the fitted dose curve at least 0.9, where 1 is the maximum; inactive = score below 0.9.

Sequence of Hypoxia-inducible factor 1-alpha (Homo sapiens) (Q16665 whole entry, looked up): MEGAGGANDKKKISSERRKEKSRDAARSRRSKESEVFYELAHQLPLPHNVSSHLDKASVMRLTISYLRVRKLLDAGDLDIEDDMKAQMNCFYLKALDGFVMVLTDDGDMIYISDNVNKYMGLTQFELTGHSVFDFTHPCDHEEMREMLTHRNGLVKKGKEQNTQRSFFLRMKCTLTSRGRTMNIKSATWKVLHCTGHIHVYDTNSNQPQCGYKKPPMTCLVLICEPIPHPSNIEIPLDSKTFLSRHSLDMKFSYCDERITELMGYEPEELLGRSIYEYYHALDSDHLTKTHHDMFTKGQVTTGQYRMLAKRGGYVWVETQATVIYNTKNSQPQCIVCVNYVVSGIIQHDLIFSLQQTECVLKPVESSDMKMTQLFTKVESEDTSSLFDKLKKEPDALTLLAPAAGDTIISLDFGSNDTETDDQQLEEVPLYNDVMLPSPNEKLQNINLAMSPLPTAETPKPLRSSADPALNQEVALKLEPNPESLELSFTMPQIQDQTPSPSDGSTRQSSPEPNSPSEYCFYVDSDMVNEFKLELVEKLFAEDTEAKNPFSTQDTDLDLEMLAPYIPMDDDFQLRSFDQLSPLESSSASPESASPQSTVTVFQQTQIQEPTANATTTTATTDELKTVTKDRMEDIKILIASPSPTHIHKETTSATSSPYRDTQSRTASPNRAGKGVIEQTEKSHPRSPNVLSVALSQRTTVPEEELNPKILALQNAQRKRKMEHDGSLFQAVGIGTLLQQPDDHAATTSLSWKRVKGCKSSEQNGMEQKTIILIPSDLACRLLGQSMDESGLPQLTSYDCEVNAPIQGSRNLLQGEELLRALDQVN

Turning to `C=CC(=O)OCCCCCC(C)C`, the molecule was classed as inactive (in [1]; in assay [2]; in assay [3]; in the assay with HGF (gene 3082); in assay [4]; in [5]). Besides, the outcome in assay [6], in assay [7], in assay [8], in assay [9], in assay [10] and in assay [11] was inactive. Besides, the outcome was “inactive” in [12]; “inactive” in assay [13]; “inactive” in [14]; “inactive” in the assay with MYC, MYC (gene 4609); “inactive” in assay [15]; “inactive” in [16]. Moreover, the molecule was classed as inactive in [17] and in [18].

As for `C[C@@H]1C[C@@H]([C@H](O)CC2CC(=O)NC(=O)C2)C(=O)[C@@H](C)C1`, the AC50 is 30.6 µM (active) in assay [1]; 9.18 µM (active) in assay [2]; 27 µM (active) in assay [3]; 71.7 µM (active) with HGF (gene 3082); 9.09 µM (active) in [4]; 22.3 µM (active) in assay [5]. The AC50 was 11.8 µM (active) in assay [6]; 12.2 µM (active) in assay [8]; 12.5 µM (active) in assay [9]; 30 µM (active) in [10]; 20 µM (active) in assay [11]; 92.2 µM (active) in assay [12]. Further, the AC50 in assay [13] was 10.6 µM (active); with MYC, MYC (gene 4609) it was 13.9 µM (active); in assay [15], 83.3 µM (active); in assay [16], 2.39 µM (active); in assay [17], 0.636 µM (active); in [18] it was 87.6 µM (active). Further, the outcome in assay [7] and in [14] was inactive.

Turning to `ClCC(Cl)CCl`, the result (in [1]; in [2]; in assay [3]; with HGF (gene 3082); in assay [4]; in assay [5]) was inactive. The result in [6], in [7], in [8], in [9], in assay [10] and in assay [11] was inactive. In addition, the outcome in [12] is “inactive”; in assay [13], “inactive”; in assay [14], “inactive”; with MYC, MYC (gene 4609), “inactive”; in assay [15], “inactive”; in [16], “inactive”. Moreover, the result in [17] and in assay [18] was inactive.

With `Cc1ccccc1N`, the molecule was called inactive (in assay [1]; in assay [2]; in [3]; in the assay with HGF (gene 3082); in [4]; in assay [5]). The result in assay [6], in [7], in assay [8], in assay [9], in assay [10] and in assay [11] was inactive. Also, the outcome in [12] was “inactive”; in [13], “inactive”; in [14] it was “inactive”; with MYC, MYC (gene 4609), “inactive”; in [15], “inactive”; in assay [16], “inactive”. Moreover, the result in assay [17] and in assay [18] was inactive.

By AC50 is commonly meant the midpoint of the concentration-response curve, whichever way the signal moves.
